PubChem BioAssay (NCATS)
Results filed as inconclusive are left out. The source made the active and inactive calls. Calls come from the whole dose curve; as a rule, active = well fitted curve in the direction sought with a large enough effect; inconclusive = small, poorly fitted or top-dose-only effect, or another doubt; inactive = no such curve, though single readings can be large; an effect the other way counts as inactive or inconclusive.

Key:
[1] = Cell Viability - LYMP2-004 (AID 966); note: nearly all actives have a fitted effect of over 65% in size
Procedure, shortened: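 qHTS cytotoxicity: human lymphoblastoid line, 24 hr compound treatment, 37 C, complete medium. Viability read as cellular ATP via luciferase luminescence; tetraoctylammonium bromide served as positive control.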

[2] = Cell Viability - LYMP2-005 (AID 967); note: series mostly up to about 92 µM
Procedure, shortened: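 Acute cytotoxicity is scored as a concentration-dependent drop in intracellular ATP in human lymphoblastoid LYMP2-005 cells after 24 h compound treatment. ATP is quantified by luciferase luminescence, and AC50 is derived by Hill-equation modelling.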

[3] = Cell Viability - LYMP2-009 (AID 968); note: series mostly up to about 92 µM; nearly all actives have a fitted effect of over 55% in size
[4] = Cell Viability - LYMP2-011 (AID 969); note: nearly all actives have a fitted effect of over 60% in size
Procedure, shortened: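 In this qHTS cytotoxicity format, compounds are tested across concentrations on human lymphoblastoid cells in complete medium for 24 hours at 37 C. Viability is taken as cellular ATP measured by luciferase luminescence.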

[5] = Cell Viability - LYMP2-013 (AID 970); note: series mostly up to about 92 µM; nearly all actives have a fitted effect of over 55% in size
Procedure, shortened: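 Cytotoxicity is scored as a concentration-dependent drop in intracellular ATP in human lymphoblastoid cells after 24 hr compound exposure at 37 C. ATP is quantified by luciferase luminescence, and AC50 values come from Hill-equation modeling.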

[6] = Cell Viability - LYMP2-015 (AID 971); note: nearly all actives have a fitted effect of over 55% in size
Procedure, shortened: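 Cells are seeded at 2500 per well and incubated 5 hr at 37 C. Compounds are added across a concentration series for 24 hr at 37 C. CellTiter-Glo is added, and luminescence is read after 30 min at room temperature.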

[7] = Cell Viability - LYMP2-017 (AID 972); note: series mostly up to about 92 µM; nearly all actives have a fitted effect of over 55% in size
Procedure, shortened: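 Cytotoxicity is scored as a concentration-dependent drop in cellular ATP in a human lymphoblastoid line after 24 hr treatment at 37 C. Values are AC50s from Hill-equation modelling.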

[8] = Cell Viability - LYMP2-019 (AID 973); note: nearly all actives have a fitted effect of over 55% in size
Procedure, shortened: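 Cytotoxicity is scored as a concentration-dependent drop in cellular ATP after cells (2500/well) receive compound for 24 hr at 37 C. Tetraoctylammonium bromide serves as positive control.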

[9] = Cell Viability - LYMP2-021 (AID 974)
Procedure, shortened: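 Loss of cellular ATP, measured with a luciferase-based CellTiter-Glo readout, serves as the toxicity signal in human lymphoblastoid cells treated for 24 hours at 37 C. Potency is reported as AC50 from a standard Hill model.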

[10] = Cell Viability - LYMP2-023 (AID 975)
Procedure, shortened: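 Steps: seed 2500 human lymphoblastoid cells per well, incubate 5 hr at 37 C, add compound for 24 hr at 37 C, add CellTiter-Glo, hold 30 min at room temperature, read luminescence. AC50 derived by Hill modelling.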

[11] = Cell Viability - LYMP2-025 (AID 976); note: series mostly up to about 92 µM
Procedure, shortened: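 Acute cytotoxicity is scored as a concentration-dependent fall in intracellular ATP, measured by luciferase luminescence, in human lymphoblastoid LYMP2-025 cells exposed to compound for 24 hours at 37 C. AC50 values come from standard Hill fits.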

[12] = Cell Viability - LYMP2-002 (AID 977);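 note: series mostly up to about 92 µM; compound exposure lasted 24 h at 37 °C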
Procedure, shortened: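 Human lymphoblastoid cells, 2500/well, complete medium; 5 h 37 C settle; compound 24 h 37 C; CellTiter-Glo, 30 min RT; luminescence. Decrease in ATP = cytotoxicity; AC50 via Hill equation.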

[13] = Cell Viability - LYMP2-006 (AID 978); note: series mostly up to about 92 µM; nearly all actives have a fitted effect of over 60% in size
Procedure, shortened: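 Cells are seeded at 2500 per well and rested 5 hr at 37 C. Compounds are added across a concentration series for 24 hr at 37 C, after which ATP is quantified by luciferase luminescence.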

[14] = Cell Viability - LYMP2-007 (AID 979);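 note: cells exposed to compound for 24 h before reading; nearly all actives have a fitted effect of over 60% in size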
Procedure, shortened: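 Cells are seeded at 2500 per well and rested 5 hr. Compounds are then added over a concentration series for 24 hr at 37 C. CellTiter-Glo is added for 30 min at room temperature before luminescence reading.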

[15] = Cell Viability - LYMP2-008 (AID 980); note: nearly all actives have a fitted effect of over 60% in size
Procedure, shortened: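 Cells seeded at 2500/well and rested 5 hr at 37 C; compounds added over a concentration range and incubated 24 hr at 37 C; CellTiter-Glo added, 30 min at room temperature; luminescence read and AC50 fitted with Hill model.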

[16] = Cell Viability - LYMP2-010 (AID 981); note: nearly all actives have a fitted effect of over 55% in size
Procedure, shortened: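 Steps: seed 2500 LYMP2-010 cells per well; incubate 5 hr at 37 C; add compound; incubate 24 hr at 37 C; add CellTiter-Glo, wait 30 min at room temperature; read luminescence. Concentration-response fitted to Hill equation for AC50.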

[17] = Cell Viability - LYMP2-012 (AID 982)
[18] = Cell Viability - LYMP2-014 (AID 983); note: series mostly up to about 92 µM; nearly all actives have a fitted effect of over 50% in size
Procedure, shortened: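 Cells are plated at 2500/well and left 5 hr at 37 C. Compounds are added across a concentration range and incubated 24 hr at 37 C in complete medium. CellTiter-Glo is added, and luminescence is read after 30 min at room temperature.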

[19] = Cell Viability - LYMP2-016 (AID 984); note: nearly all actives have a fitted effect of over 55% in size
Procedure, shortened: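 Cells were seeded at 2500 per well and rested 5 hr before a 24 hr compound exposure at 37 C. Viability was then gauged as cellular ATP by luciferase luminescence, with AC50 values fitted to the Hill equation.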

[20] = Cell Viability - LYMP2-018 (AID 985); note: nearly all actives have a fitted effect of over 50% in size
Procedure, shortened: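 Seed 2500 lymphoblastoid cells per well, incubate 5 hr at 37 C, add compound and incubate 24 hr at 37 C, add CellTiter-Glo, wait 30 min at room temperature, then read luminescence.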

Measured: Potency

c1ccc2[nH]cnc2c1
inactive: all assays above

CC=O
inactive: all assays above

CC(C)C(C)C
inactive: all assays above

NC(N)=S
inactive: all assays above

CC(=O)Nc1ccc(N)cc1
inactive: all assays above

Clc1cc(Cl)cc(Cl)c1
inactive: all assays above

N#Cc1ccccc1
inactive: all assays above

CC(=O)Nc1ccccc1C
inactive: all assays above

CCCCCNCCCCC
not listed: [16]
inactive: all other assays above

Oc1c(Cl)ccc(Cl)c1Cl
not listed: [16]
inactive: all other assays above

NCCCCCCN
inactive: all assays above

O=[N+]([O-])c1cccc(Cl)c1
not listed: [16] | [17]
inactive: all other assays above

CCCCOCCOCCSC#N
not listed: [16]
inactive: all other assays above

C=C(C)C(=O)OCC(C)O (centres undefined)
inactive: all assays above

Cc1cccc(C)c1O
not listed: [17]
inactive: all other assays above
